According to PubChem BioAssay (NCATS):
Inconclusive results are not listed. Active and inactive are the calls of the source. Calls come from the whole dose curve; as a rule, active = well fitted curve in the direction sought with a large enough effect; inconclusive = small, poorly fitted or top-dose-only effect, or another doubt; inactive = no such curve, though single readings can be large; an effect the other way counts as inactive or inconclusive.

molecular target: M-phase phosphoprotein 8 (Homo sapiens) (UniProt Q99549); assay: qHTS Validation Assay for Inhibitors for MPP8 Chromodomain Interactions with Methylated Histone Tails (AID 488949); settings: AlphaScreen MPP8 binding to H3K9me3 peptide; series mostly up to 114 µM;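 note: 50 nM MPP8 with 50 nM peptide preformed then compounds added for 30 min; AlphaScreen signal from MPP8 chromodomain bound to biotinylated H3K9me3 peptide; top concentration of the series differs between compounds; nearly all actives have a fitted effect of over 55% in size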
Procedure, shortened: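 50 nM MPP8 + 50 nM b-H3K9me3 peptide, PBS pH 7.4/0.01% Tween-20, 30 min RT; + cpd 30 min RT; + AlphaScreen donor/Ni-chelate acceptor beads 10 ug/mL final, 30 min dark; luminescence read.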

Chain of M-phase phosphoprotein 8 (Homo sapiens) (Q99549 whole entry, looked up): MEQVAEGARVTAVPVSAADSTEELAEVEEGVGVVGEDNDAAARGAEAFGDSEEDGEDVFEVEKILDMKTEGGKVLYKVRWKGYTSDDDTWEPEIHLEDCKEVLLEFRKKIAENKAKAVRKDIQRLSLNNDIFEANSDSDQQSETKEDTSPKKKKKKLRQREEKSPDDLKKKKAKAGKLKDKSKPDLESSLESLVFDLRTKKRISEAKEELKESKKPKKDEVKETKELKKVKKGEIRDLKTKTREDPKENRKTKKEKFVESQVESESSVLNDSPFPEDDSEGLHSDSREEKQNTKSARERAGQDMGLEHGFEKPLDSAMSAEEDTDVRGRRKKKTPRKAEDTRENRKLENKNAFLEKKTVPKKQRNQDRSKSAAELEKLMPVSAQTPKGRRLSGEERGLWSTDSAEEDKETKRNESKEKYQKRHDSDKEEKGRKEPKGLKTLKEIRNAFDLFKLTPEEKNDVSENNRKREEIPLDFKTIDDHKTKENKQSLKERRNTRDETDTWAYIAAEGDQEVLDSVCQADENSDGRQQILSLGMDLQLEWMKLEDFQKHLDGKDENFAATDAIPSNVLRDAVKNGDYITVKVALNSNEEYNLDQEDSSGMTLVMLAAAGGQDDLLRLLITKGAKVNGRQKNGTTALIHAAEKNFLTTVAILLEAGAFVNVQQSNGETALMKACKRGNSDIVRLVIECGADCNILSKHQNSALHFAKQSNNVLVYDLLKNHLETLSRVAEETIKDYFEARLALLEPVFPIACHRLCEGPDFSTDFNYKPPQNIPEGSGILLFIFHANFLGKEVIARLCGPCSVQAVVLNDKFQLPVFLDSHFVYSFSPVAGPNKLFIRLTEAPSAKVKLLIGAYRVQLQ

| SMILES | outcome |
| --- | --- |
| O=c1[nH]c(=O)n([C@H]2C[C@H](O)[C@@H](CO)O2)cc1/C=C/Br | inactive |
| Oc1ccc(/C=C/c2cc(O)cc(O)c2)cc1 | inactive |
| C[C@@](Cc1ccc(O)c(O)c1)(NN)C(=O)O | inactive |
| O=C(NCCNCC(O)COc1ccc(O)cc1)N1CCOCC1 (stereo not given) | inactive |
| Cc1cc(C)c(NC(=O)C[C@H](CC(=O)O)c2cccc3ccccc23)c(C(=O)N2CCC3(CCCC3)CC2)c1 | inactive |

molecular target: Transient receptor potential cation channel subfamily V member 1 (Homo sapiens) (UniProt Q8NER1); assay: HTS Assay for Compounds that Act as Enhancers of the Vanilloid Receptor 1 (AID 488979); settings: TRPV1-expressing cells, enhancer of channel activity, stimulated with capsaicin at EC20; series mostly up to 41.7 µM
Procedure, shortened: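 Calcium influx kinetics via Fluo-8 (480/520 nm) in TRPV1-expressing cells, 2000/well cultured overnight at 35.5C. Compound-alone read 3 min (agonist phase), followed by EC20 capsaicin challenge for 2 min (enhancer phase).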

Chain of Transient receptor potential cation channel subfamily V member 1 (Homo sapiens) (Q8NER1 whole entry, looked up): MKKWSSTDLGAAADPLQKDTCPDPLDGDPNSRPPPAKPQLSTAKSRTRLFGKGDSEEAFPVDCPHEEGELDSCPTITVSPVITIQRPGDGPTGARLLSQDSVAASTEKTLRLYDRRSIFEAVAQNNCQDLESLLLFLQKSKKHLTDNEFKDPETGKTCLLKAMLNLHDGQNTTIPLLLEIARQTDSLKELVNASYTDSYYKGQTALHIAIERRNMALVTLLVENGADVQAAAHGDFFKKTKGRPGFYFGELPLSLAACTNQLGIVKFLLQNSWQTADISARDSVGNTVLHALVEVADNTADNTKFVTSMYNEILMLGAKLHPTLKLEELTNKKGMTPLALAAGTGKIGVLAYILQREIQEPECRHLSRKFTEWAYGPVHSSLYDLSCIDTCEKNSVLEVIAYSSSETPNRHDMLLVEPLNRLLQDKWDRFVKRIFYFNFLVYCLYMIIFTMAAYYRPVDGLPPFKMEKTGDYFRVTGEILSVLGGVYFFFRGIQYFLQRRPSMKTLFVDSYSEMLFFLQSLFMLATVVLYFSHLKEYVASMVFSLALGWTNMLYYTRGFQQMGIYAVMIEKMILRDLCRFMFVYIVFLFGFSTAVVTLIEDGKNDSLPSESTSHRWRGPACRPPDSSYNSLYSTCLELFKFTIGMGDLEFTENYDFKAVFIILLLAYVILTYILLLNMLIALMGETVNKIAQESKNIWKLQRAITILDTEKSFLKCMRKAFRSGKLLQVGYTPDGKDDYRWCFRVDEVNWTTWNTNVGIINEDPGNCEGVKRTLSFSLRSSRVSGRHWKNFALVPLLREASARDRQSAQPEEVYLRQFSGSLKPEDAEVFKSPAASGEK

| SMILES | outcome |
| --- | --- |
| O=c1[nH]c(=O)n([C@H]2C[C@H](O)[C@@H](CO)O2)cc1/C=C/Br | inactive |
| Oc1ccc(/C=C/c2cc(O)cc(O)c2)cc1 | inactive |
| C[C@@](Cc1ccc(O)c(O)c1)(NN)C(=O)O | inactive |
| O=C(NCCNCC(O)COc1ccc(O)cc1)N1CCOCC1 (stereo not given) | inactive |
| Cc1cc(C)c(NC(=O)C[C@H](CC(=O)O)c2cccc3ccccc23)c(C(=O)N2CCC3(CCCC3)CC2)c1 | inactive |

molecular target: Thyrotropin receptor (Homo sapiens) (UniProt P16473); assay: qHTS Assay for Antagonists of the Thyroid Stimulating Hormone Receptor (AID 488980); settings: TSHR-expressing cells, cAMP antagonist read-out; series mostly up to 57.5 µM
Procedure, shortened: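 Readout is cAMP by HTRF competition between cellular cAMP and cAMP-d2 for a cryptate-labelled antibody. Antagonism was assessed in TSHR-transfected HEK293 cells stimulated with 4 nM TSH (EC80, final) in the presence of RO 20-1724.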

Chain of Thyrotropin receptor (Homo sapiens) (P16473 whole entry, looked up): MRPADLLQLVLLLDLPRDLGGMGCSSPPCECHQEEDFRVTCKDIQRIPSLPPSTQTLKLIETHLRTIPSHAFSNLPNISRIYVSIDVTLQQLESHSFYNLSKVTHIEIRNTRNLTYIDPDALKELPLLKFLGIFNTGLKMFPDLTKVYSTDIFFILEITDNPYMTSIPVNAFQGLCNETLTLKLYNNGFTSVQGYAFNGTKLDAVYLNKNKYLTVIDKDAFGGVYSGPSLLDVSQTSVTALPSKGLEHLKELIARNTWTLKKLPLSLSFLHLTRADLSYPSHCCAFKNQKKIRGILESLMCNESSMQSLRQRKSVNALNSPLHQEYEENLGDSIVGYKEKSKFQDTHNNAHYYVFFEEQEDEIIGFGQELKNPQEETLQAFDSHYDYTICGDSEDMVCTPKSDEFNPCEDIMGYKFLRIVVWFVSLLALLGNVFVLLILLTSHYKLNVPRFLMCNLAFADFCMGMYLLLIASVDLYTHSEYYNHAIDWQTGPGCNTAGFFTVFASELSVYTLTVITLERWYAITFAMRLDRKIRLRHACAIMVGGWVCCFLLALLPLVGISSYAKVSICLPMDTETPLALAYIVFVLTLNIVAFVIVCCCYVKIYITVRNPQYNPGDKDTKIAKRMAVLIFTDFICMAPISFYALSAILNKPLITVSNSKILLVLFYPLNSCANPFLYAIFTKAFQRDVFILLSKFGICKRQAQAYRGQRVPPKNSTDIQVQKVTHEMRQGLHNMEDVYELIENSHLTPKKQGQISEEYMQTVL

| SMILES | outcome |
| --- | --- |
| O=c1[nH]c(=O)n([C@H]2C[C@H](O)[C@@H](CO)O2)cc1/C=C/Br | inactive |
| Oc1ccc(/C=C/c2cc(O)cc(O)c2)cc1 | inactive |
| C[C@@](Cc1ccc(O)c(O)c1)(NN)C(=O)O | inactive |
| O=C(NCCNCC(O)COc1ccc(O)cc1)N1CCOCC1 (stereo not given) | inactive |
| Cc1cc(C)c(NC(=O)C[C@H](CC(=O)O)c2cccc3ccccc23)c(C(=O)N2CCC3(CCCC3)CC2)c1 | inactive |
